# Measurements as given in PubChem BioAssay (NCATS).
# Where “and” joins values, the source holds several entries; their conditions need not be identical. Equal entries are not always repeated. Inconclusive results are not listed. Where a call stands in place of a potency, no number is given. Some structures have more than one record in an assay (separate samples or runs), and their calls can disagree. Calls of active or inactive are those of the source. Unless noted, the call rests on the fitted dose curve; in most records, active means well fitted curve in the direction sought with a large enough effect; inconclusive means small, poorly fitted or top-dose-only effect, or another doubt; inactive means no such curve, though single readings can be large; an effect the other way counts as inactive or inconclusive.
# Legend:
# [1] = P-glycoprotein substrates identified in KB-3-1 adenocarcinoma cell line, qHTS therapeutic library screen (AID 1346986); further: nearly all actives have a fitted effect of over 60% in size
# Procedure, shortened: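 Viability by CellTiter-Glo after 72 h compound exposure at 37 degree C, 5% CO2. Cytotoxic call: curve class -1.1 to -2.4, maximum response >50%, AC50 < 10 uM, compared across KB-3-1 and P-gp-overexpressing KB-8-5-11.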
# [2] = P-glycoprotein substrates identified in KB-8-5-11 adenocarcinoma cell line, qHTS therapeutic library screen (AID 1346987); further: nearly all actives have a fitted effect of over 65% in size; further: potency means the concentration at half of the fitted maximal effect
# Procedure, shortened: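 Human cervical adenocarcinoma KB-8-5-11 cells, selected in colchicine to over-express P-gp and assayed without it, were exposed for 72 h to titrated compounds. An ATP-based luminescent viability signal gave AC50.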
# [3] = NS1 protein of Zika virus - qHTS assay to identify small molecule inhibitors in human HEK 293 cells (AID 1347053); further: nearly all actives have a fitted effect of over 55% in size; further: potency means the concentration at half of the fitted maximal effect
# Procedure, shortened: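 Compound-treated (1 h pre-infection) HEK 293 cells infected with ZIKV MR766, MOI = 0.5; after 24 h at 37 C, NS1 read by TR-FRET; data normalized to uninfected and infected controls.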
# [4] = qHTS for Inhibitors of the Functional Ribonucleoprotein Complex (vRNP) of Lassa (LASV) Arenavirus: Viability assay - alamar blue signal for LASV Primary Screen (AID 1347083; calls by dose curve; tested in HEK293 reporter line; further: nearly all actives have a fitted effect of over 80% in size; further: potency means the concentration at half of the fitted maximal effect)
# [5] = qHTS for Inhibitors of the Functional Ribonucleoprotein Complex (vRNP) of Lymphocytic Choriomeningitis Arenaviruses (LCMV): Viability assay - alamar blue signal for LCMV Primary Screen (AID 1347085; calls by dose curve; tested in HEK293 reporter line; further: nearly all actives have a fitted effect of over 80% in size; further: potency means the concentration at half of the fitted maximal effect)
# [6] = molecular target: Nucleoprotein (Lymphocytic choriomeningitis virus (strain Armstrong)) (UniProt P09992); assay: qHTS for Inhibitors of the Functional Ribonucleoprotein Complex (vRNP) of Lymphocytic Choriomeningitis Arenaviruses (LCMV): LCMV Primary Screen - GLuc reporter signal (AID 1347086; calls by dose curve; further: nearly all actives have a fitted effect of over 70% in size; further: potency means the concentration at half of the fitted maximal effect)
# [7] = qHTS for Inhibitors of the Functional Ribonucleoprotein Complex (vRNP) of Lassa (LASV) Arenavirus: LASV Primary Screen - GLuc reporter signal (AID 1347082; calls by dose curve; tested in HEK293 reporter line; further: nearly all actives have a fitted effect of over 60% in size; further: potency means the concentration at half of the fitted maximal effect)
# [8] = Natriuretic polypeptide receptor (hNpr1) antagonism - Pilot counterscreen GloSensor control cell line (AID 1347045; calls by dose curve; further: series mostly up to about 38 µM)
# Procedure, shortened: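 The SNP-driven cGMP luminescence signal (50 uM, 20 min, room temperature) was measured in GloSensor HEK293 control cells. Compounds were tested as a LOPAC titration series and preincubated for 30-50 min.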
# [9] = molecular target: Atrial natriuretic peptide receptor 1 (Homo sapiens) (UniProt P16066); assay: Natriuretic polypeptide receptor (hNpr1) antagonism - Pilot screen (AID 1347049; calls by dose curve;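 further: agonist-evoked cGMP luminescence read 20 min after hNppA addition; series mostly up to about 58 µM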)
# Procedure, shortened: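 cGMP-sensor HEK293/hNpr1 cells, 1500/well, plated overnight at 37C. 2% GloSensor reagent, 2 h RT. Compound (23 nL pin transfer) 30 min RT, baseline luminescence pre-read. 0.1 nM hNppA, 20 min RT, post-read.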
# [10] = molecular target: Atrial natriuretic peptide receptor 2 (Homo sapiens) (UniProt P20594); assay: Natriuretic polypeptide receptor (hNpr2) antagonism - Pilot subtype selectivity assay (AID 1347050; calls by dose curve)
# Procedure, shortened: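 Luminescence from a genetically encoded cGMP luciferase biosensor in hNpr2-expressing HEK293 cells is read before and 20 min after adding 1 nM hNppC. Test compounds, in interplate 1:5 titrations, are added 30-50 min ahead of the agonist.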
# [11] = molecular target: T1, Tyrosine-protein phosphatase non-receptor type substrate 1 (Homo sapiens) + Leukocyte surface antigen CD47 (Homo sapiens) (UniProt P78324+Q08722); assay: CD47-SIRPalpha protein protein interaction - Alpha assay qHTS validation (AID 1347059);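 further: bead proximity luminescence from CD47 binding SIRPalpha after compound preincubation with SIRPalpha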
# Procedure, shortened: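 SIRPalpha-biotin 25 nM + cpd, 30 min RT, dark; add CD47-His 12.5 nM, 30 min; add Ni-NTA/SAV beads 10 ug/mL, 30 min; AlphaScreen. Buffer PBS pH 7.4 + 0.05% IGEPAL CA-630. Non-biotinylated SIRPalpha as control inhibitor.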
# [12] = molecular target: T1, Tyrosine-protein phosphatase non-receptor type substrate 1 (Homo sapiens) + Leukocyte surface antigen CD47 (Homo sapiens); assay: CD47-SIRPalpha protein protein interaction - LANCE assay qHTS validation (AID 1347057; active means well fitted curve in the direction sought with a large enough effect in the signal ratio, with a control signal flat, not every such curve was filed as active; the % refers to the signal ratio; further: series mostly up to about 38 µM)
# Procedure, shortened: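 Inhibition of soluble CD47/SIRPalpha ectodomain association by titrated compounds, measured as 665/615 nm time-resolved FRET ratio after sequential 30 min room-temperature incubations.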
# [13] = molecular target: T1, Tyrosine-protein phosphatase non-receptor type substrate 1 (Homo sapiens) + Leukocyte surface antigen CD47 (Homo sapiens); assay: CD47-SIRPalpha protein protein interaction - HTRF assay qHTS validation (AID 1347058; active means well fitted curve in the direction sought with a large enough effect in the signal ratio, not every such curve was filed as active; the % refers to the signal ratio; further: series mostly up to about 38 µM)
# Procedure, shortened: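 Soluble extracellular domains (6His-CD47, Avi-tag-biotinylated SIRPalpha) in PBS pH 7.4 with 0.05% IGEPAL CA-630. Compounds were preincubated 30 min at RT with CD47 and anti-His-Eu, then SIRPalpha and SAV-XL665 were added. TR-FRET 665/615 ratio.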
# [14] = molecular target: Parathyroid hormone/parathyroid hormone-related peptide receptor (Homo sapiens) (UniProt Q03431); assay: qHTS for PTHR1 Agonists: Optimization Screen against the NCGC LOPAC library (AID 1347079);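 further: GloSensor cAMP luminescence in HEK-293 GP2 cells expressing human PTHR1 with IBMX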
# Procedure, shortened: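 Signal increase flags agonism. GP2 cells, derived from HEK-293, express human PTHR1 and a GloSensor cAMP construct.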
# Chain of Atrial natriuretic peptide receptor 2 (Homo sapiens) (P20594 whole entry, looked up): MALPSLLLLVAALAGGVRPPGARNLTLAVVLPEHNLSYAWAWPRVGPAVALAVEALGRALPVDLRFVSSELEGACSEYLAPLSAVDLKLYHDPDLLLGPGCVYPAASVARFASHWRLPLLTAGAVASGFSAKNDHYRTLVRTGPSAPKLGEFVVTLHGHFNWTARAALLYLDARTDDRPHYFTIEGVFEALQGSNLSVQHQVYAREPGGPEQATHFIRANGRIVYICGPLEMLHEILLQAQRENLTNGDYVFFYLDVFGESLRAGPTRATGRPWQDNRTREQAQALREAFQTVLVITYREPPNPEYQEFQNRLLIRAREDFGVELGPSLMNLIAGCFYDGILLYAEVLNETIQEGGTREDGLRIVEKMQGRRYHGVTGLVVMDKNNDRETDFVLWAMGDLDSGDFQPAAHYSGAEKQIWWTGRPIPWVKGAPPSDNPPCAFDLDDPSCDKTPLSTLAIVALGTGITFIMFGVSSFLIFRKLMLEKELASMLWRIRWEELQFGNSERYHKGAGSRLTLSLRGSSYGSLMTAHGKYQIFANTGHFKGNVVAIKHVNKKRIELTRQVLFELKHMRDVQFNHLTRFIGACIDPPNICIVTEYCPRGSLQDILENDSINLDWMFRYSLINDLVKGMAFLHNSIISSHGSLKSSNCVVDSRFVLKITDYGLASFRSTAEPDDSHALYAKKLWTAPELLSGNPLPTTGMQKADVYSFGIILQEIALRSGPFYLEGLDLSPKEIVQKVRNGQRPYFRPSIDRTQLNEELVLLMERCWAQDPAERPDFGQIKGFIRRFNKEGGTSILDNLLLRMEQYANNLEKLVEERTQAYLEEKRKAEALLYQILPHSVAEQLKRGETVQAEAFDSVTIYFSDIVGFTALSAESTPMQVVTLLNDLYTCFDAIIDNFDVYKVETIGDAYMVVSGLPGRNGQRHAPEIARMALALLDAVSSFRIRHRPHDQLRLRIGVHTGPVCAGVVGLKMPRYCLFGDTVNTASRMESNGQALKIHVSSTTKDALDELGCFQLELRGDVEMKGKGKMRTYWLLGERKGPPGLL
# T1 sequence (P78324 whole entry, looked up): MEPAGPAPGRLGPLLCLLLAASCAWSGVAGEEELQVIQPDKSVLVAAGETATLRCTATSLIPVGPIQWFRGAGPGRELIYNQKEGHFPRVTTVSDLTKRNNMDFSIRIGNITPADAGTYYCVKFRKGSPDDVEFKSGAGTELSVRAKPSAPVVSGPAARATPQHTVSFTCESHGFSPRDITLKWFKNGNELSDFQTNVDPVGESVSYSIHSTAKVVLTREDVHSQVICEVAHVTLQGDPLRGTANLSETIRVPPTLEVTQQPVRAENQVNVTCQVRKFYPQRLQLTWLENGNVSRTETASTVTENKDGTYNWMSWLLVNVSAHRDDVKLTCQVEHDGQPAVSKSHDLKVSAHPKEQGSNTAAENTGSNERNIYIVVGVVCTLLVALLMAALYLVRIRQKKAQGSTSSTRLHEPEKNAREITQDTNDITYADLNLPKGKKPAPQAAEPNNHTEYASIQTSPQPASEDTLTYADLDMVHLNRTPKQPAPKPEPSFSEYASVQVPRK
# T1 sequence (Q08722 whole entry, looked up): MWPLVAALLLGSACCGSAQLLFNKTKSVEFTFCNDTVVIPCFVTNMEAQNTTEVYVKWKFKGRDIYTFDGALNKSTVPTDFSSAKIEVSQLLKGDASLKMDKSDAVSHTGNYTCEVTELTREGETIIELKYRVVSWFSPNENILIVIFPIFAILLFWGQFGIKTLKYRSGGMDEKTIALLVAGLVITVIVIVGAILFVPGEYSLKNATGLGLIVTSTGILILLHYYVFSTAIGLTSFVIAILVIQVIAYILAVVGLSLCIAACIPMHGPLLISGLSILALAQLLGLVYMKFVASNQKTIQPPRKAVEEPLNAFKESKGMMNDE
# Chain of Nucleoprotein (Lymphocytic choriomeningitis virus (strain Armstrong)) (P09992 whole entry, looked up): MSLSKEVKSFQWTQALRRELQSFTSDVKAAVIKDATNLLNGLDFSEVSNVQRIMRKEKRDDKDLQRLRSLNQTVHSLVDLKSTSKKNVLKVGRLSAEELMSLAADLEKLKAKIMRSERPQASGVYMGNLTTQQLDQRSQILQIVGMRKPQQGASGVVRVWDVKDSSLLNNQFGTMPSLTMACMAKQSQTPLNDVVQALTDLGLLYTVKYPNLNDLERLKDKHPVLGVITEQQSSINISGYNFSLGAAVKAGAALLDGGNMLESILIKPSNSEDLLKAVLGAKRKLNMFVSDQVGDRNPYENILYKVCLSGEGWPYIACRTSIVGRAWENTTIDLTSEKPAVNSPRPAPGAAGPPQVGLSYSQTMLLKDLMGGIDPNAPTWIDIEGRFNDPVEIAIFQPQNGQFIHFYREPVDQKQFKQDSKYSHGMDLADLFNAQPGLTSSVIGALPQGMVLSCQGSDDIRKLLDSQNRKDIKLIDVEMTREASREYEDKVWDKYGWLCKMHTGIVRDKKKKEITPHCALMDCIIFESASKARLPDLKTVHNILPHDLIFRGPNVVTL
# Chain of Atrial natriuretic peptide receptor 1 (Homo sapiens) (P16066 whole entry, looked up): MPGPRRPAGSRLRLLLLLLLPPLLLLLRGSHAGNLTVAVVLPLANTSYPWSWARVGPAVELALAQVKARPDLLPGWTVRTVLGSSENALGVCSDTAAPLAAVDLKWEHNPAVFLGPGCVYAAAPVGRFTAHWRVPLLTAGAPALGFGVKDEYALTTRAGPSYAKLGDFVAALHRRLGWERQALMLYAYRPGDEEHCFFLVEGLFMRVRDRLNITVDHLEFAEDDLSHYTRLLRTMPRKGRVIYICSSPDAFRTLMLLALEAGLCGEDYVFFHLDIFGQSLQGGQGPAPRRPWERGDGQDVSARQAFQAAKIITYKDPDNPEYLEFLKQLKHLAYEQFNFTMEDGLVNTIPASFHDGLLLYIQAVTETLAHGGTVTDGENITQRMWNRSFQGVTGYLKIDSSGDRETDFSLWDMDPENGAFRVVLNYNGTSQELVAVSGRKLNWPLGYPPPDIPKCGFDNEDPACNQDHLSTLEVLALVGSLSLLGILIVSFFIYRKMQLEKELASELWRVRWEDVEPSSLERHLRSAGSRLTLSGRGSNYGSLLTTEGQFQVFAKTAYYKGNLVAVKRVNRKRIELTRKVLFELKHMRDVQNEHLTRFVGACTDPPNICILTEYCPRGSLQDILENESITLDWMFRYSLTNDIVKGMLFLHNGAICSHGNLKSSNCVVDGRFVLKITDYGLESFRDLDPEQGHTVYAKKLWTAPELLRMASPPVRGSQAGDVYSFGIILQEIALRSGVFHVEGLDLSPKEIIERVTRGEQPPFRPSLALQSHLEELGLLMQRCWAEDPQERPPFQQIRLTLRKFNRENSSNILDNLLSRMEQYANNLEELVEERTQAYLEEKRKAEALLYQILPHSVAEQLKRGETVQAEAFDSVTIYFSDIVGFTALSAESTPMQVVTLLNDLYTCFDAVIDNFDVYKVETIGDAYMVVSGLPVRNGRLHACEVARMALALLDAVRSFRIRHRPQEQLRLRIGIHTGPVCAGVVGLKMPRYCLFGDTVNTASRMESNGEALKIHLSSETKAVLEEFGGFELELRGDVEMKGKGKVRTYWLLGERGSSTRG
# Chain of Parathyroid hormone/parathyroid hormone-related peptide receptor (Homo sapiens) (Q03431 whole entry, looked up): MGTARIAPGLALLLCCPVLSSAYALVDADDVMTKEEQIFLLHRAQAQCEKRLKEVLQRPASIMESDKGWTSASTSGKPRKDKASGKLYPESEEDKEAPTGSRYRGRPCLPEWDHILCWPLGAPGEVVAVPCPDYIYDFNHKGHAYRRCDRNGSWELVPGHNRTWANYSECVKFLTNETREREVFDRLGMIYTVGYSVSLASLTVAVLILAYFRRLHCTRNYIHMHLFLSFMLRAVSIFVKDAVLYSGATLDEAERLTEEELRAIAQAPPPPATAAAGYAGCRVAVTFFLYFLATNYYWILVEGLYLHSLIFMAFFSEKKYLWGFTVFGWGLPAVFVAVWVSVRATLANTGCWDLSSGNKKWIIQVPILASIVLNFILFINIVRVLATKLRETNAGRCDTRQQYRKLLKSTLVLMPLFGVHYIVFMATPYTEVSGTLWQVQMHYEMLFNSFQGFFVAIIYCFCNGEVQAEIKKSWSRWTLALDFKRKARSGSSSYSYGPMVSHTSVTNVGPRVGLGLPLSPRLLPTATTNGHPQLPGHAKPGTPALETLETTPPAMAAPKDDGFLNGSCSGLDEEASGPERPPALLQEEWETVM
smiles,measurement,setting,value
Cc1ccccc1-n1c(Cn2ncc3c(N)ncnc32)nc2cccc(C)c2c1=O,Potency,[1],inactive
same,Potency,[2],inactive
same,Potency,[3],inactive
same,Potency,[4],0.485 µM (active)
same,Potency,[5],0.137 µM (active)
same,Potency,[6],0.193 µM (active)
O=[N+]([O-])c1ncc[nH]1,Potency,[2],inactive
same,Potency,[3],inactive
same,Potency,[7],inactive
same,Potency,[4],inactive
same,Potency,[5],inactive
same,Potency,[6],inactive
CCN1CCN(C(=O)Cc2ccc(Nc3ncc(F)c(Nc4ccc(C(=O)Nc5ccccc5Cl)cc4)n3)cc2)CC1,Potency,[2],2.96 µM (active) and 1.16 µM (active)
same,Potency,[3],11.8 µM (active)
same,Potency,[7],inactive
same,Potency,[4],4.32 µM (active)
same,Potency,[5],6.85 µM (active)
CC(C)(O)C(=O)Nc1ccc([N+](=O)[O-])c(C(F)(F)F)c1,Potency,[2],inactive
same,Potency,[3],inactive
CCN(CC)C(=O)c1ccc(C2=CC3(CCNCC3)Oc3cccc(O)c32)cc1,Potency,[2],inactive
same,Potency,[3],inactive
same,Potency,[7],inactive
same,Potency,[4],inactive
same,Potency,[5],inactive
same,Potency,[6],inactive
OCCCBr,Potency,[2],inactive
same,Potency,[3],inactive
same,Potency,[7],inactive
same,Potency,[4],inactive
same,Potency,[5],inactive
same,Potency,[6],inactive
C[C@@H]1CC[C@H]2[C@@H](C)C(=O)O[C@@H]3O[C@@]4(C)CC[C@H]1[C@]32OO4,Potency,[2],inactive
same,Potency,[3],inactive
same,Potency,[7],inactive
same,Potency,[4],inactive
same,Potency,[5],inactive
same,Potency,[6],inactive
COc1cccc2c1[C@]13CCN(CC4CC4)[C@H](C2)[C@]1(OC)CCC(=O)C3,Potency,[2],inactive
same,Potency,[3],inactive
same,Potency,[7],inactive
same,Potency,[4],inactive
same,Potency,[5],inactive
same,Potency,[6],inactive
CC1(N2CCC(n3c([C@@H]4CCCNC4)nc4ccccc43)CC2)CCCCCCC1,Potency,[2],23.5 µM (active) and 20.6 µM (active)
same,Potency,[3],20.9 µM (active)
same,Potency,[7],inactive
same,Potency,[4],inactive
same,Potency,[5],inactive
same,Potency,[6],inactive
CC(=CCCC1=CCC(C2=CC(=O)OC2O)OC1O)CCC1=C(C)CCCC1(C)C (stereo not drawn),Potency,[2],inactive
same,Potency,[3],inactive
same,Potency,[7],inactive
same,Potency,[4],inactive
same,Potency,[5],inactive
same,Potency,[6],inactive
COc1cc2cc(c1Cl)N(C)C(=O)C[C@H](OC(=O)C(C)C)[C@]1(C)O[C@H]1[C@H](C)[C@@H]1C[C@@](O)(NC(=O)O1)[C@H](OC)C=CC=C(C)C2,Potency,[2],1 nM (active)
same,Potency,[3],inactive
same,Potency,[7],inactive
same,Potency,[4],inactive
same,Potency,[5],inactive
same,Potency,[6],inactive
CCCCOC(=O)c1ccccc1C(=O)OCc1ccccc1,Potency,[2],inactive
same,Potency,[3],inactive
same,Potency,[7],inactive
same,Potency,[4],inactive
same,Potency,[5],inactive
same,Potency,[6],inactive
CC(Cc1ccc(O)cc1)NCC(O)c1cc(O)cc(O)c1 (stereo not drawn),Potency,[2],inactive
same,Potency,[8],inactive
same,Potency,[9],inactive
same,Potency,[10],inactive
same,Potency,[3],inactive
same,Potency,[11],inactive
same,Potency,[7],inactive
same,Potency,[4],inactive
same,Potency,[5],inactive
same,Potency,[6],inactive
NC(=O)CN1CC(O)CC1=O (stereo not drawn),Potency,[2],inactive
same,Potency,[8],inactive
same,Potency,[10],inactive
same,Potency,[3],inactive
same,outcome,[12],inactive
same,outcome,[13],inactive
same,Potency,[11],inactive
same,Potency,[7],inactive
same,Potency,[4],inactive
same,Potency,[5],inactive
same,Potency,[6],inactive
CC(C)N[C@@H]1CCn2c(=O)[nH]c3cccc(c32)[C@@H]1O,Potency,[2],inactive
same,Potency,[3],inactive
same,Potency,[7],8.63 µM (active)
same,Potency,[4],19.3 µM (active)
same,Potency,[5],4.85 µM (active)
same,Potency,[6],2.73 µM (active)
C=C1C[C@H]2[C@H]3CCC(=O)[C@@]3(C)CC[C@@H]2[C@@]2(C)C=CC(=O)C=C12,Potency,[2],inactive
same,Potency,[3],inactive
same,Potency,[7],inactive
same,Potency,[4],inactive
same,Potency,[5],inactive
same,Potency,[6],inactive
CCOCCOC(C)=O,Potency,[2],inactive
same,Potency,[3],inactive
same,Potency,[7],inactive
same,Potency,[4],inactive
same,Potency,[5],inactive
same,Potency,[6],inactive
Nc1ccc(Sc2ccc(N)cc2)cc1,Potency,[2],inactive
same,Potency,[3],inactive
same,Potency,[7],inactive
same,Potency,[4],inactive
same,Potency,[5],inactive
same,Potency,[6],inactive
CCOP(=O)(OCC)C(C)NC(=O)N(CCCl)N=O (stereo not drawn),Potency,[2],inactive
same,Potency,[3],inactive
same,Potency,[7],inactive
same,Potency,[4],inactive
same,Potency,[5],inactive
same,Potency,[6],inactive
O=C1CCC[C@@H]2[C@H]3CCCN4CCC[C@@H](CN12)[C@@H]34,Potency,[2],inactive
same,Potency,[3],inactive
same,Potency,[7],inactive
same,Potency,[4],inactive
same,Potency,[5],inactive
same,Potency,[6],inactive
C[C@](O)(COc1ccc(C#N)cc1)C(=O)Nc1ccc(C#N)c(C(F)(F)F)c1,Potency,[2],inactive
same,Potency,[3],inactive
same,Potency,[7],inactive
same,Potency,[4],38.5 µM (active)
CC[C@@]1(O)C(=O)OCc2c1cc1n(c2=O)Cc2cc3ccccc3nc2-1,Potency,[2],332 nM (active)
same,Potency,[8],inactive
same,Potency,[9],inactive
same,Potency,[10],inactive
same,Potency,[3],11.8 nM (active) and inactive
same,Potency,[11],inactive
same,Potency,[7],inactive
same,Potency,[4],193 nM (active) and 199 nM (active)
same,Potency,[6],inactive
CC(O)CN1CCN(CC(=O)[O-])CCN(CC(=O)[O-])CCN(CC(=O)[O-])CC1.[Gd+3] (stereo not drawn),Potency,[2],inactive
same,Potency,[3],inactive
same,Potency,[7],inactive
same,Potency,[4],inactive
same,Potency,[5],inactive
same,Potency,[6],inactive
Nc1ccc(Cl)cc1,Potency,[2],inactive
same,Potency,[3],inactive
same,Potency,[7],inactive
same,Potency,[4],inactive
same,Potency,[5],inactive
same,Potency,[6],inactive
Cc1c(C(=O)c2cccc3ccccc23)c2cccc3c2n1[C@H](CN1CCOCC1)CO3,Potency,[2],7430 nM (active)
same,Potency,[9],inactive
same,Potency,[10],inactive
same,outcome,[14],inactive
